Screens from PubChem.
BoNT-F LC inh = BoNT F light chain protease inhibition; Multiplex microsphere protease cleavage assay, flow cytometry; inhibition, % at 10 µM; actives 0.22% (n = 360,000); AID 588497; in the data active means inhibition above about 35%, passing the limit was not always enough; inconclusive means no clear call, values can overlap the other calls; further: plate controls were buffer without enzyme for full effect and enzyme alone for no effect
MazF activator = increases E. coli MazEF RNase cleavage of RNA; P0AE70; FAM/BHQ RNA-DNA oligo cleavage fluorescence, 5 h; activation, % at 20 µM; actives 0.32% (n = 350,000); in the data active means activation above about 50%
Target sequence (P0AE70 whole entry, looked up): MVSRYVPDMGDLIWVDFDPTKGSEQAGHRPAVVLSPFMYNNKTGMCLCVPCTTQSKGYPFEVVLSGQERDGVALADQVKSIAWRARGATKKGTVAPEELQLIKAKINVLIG
Anthrax LF prot = anthrax lethal factor protease inhibition; P15917; multiplex microsphere protease cleavage assay, LF; actives 0.12% (n = 360,000); AID 588501; inhibition, % at 10 µM; further: plate controls were buffer without enzyme for full effect and enzyme alone for no effect
BoNT A protease = blocks Botulinum neurotoxin A light chain protease; multiplex microsphere protease substrate cleavage, flow cytometry; inhibition, % at 10 µM; actives 0.17% (n = 360,000); AID 588499; further: plate controls were buffer without enzyme for full effect and enzyme alone for no effect
Autofluor counter = compound fluorescence in toxin protease inhibitor counterscreen; compound autofluorescence counterscreen, microsphere flow cytometry; stronger effect = higher value; fluorescence intensity (no concentration beside the values); actives 3.1% (n = 360,000); AID 624483; in the data active means fluorescence intensity above about 16000; inconclusive means no clear call, values can overlap the other calls
PfHsp40 yeast = restores yeast growth despite PfHsp40 toxicity; growth rescue, % at 12.5 µM; AID 504582; actives 0.68% (n = 340,000); S. cerevisiae expressing PfHsp40, growth rescue, ATP luminescence; in the data active means growth rescue above about 28%, passing the limit was not always enough; inconclusive means no clear call, values can overlap the other calls;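 further: yeast W303a lacking pdr1 and pdr3 grown in galactose medium; growth measured after three days at 30 °C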
Active calls of the source: *. The list is not random: actives were taken first. Their share in the collection is about 4.3%. Unless noted, no stated cut-off is given here; in the data, active means inhibition above about 30%; inconclusive means no clear call, values can overlap the other calls; inactive means below that.

Screening O=C(CN1C(=O)C2CCCCC2C1=O)Nc1cc([N+](=O)[O-])ccc1F (stereo unspecified) returned BoNT-F LC inh 0, MazF activator -3, Anthrax LF prot 0, BoNT A protease 0, Autofluor counter 5657 and PfHsp40 yeast -1.
`O=[N+]([O-])c1cc(C(F)(F)F)ccc1NCCc1c[nH]c2ccccc12` gave BoNT-F LC inh -6, MazF activator 7, Anthrax LF prot 3, BoNT A protease 0, Autofluor counter 2498 and PfHsp40 yeast 3.
For CCOC(=O)c1ccc(S(=O)(=O)Nc2cc(C(C)(C)C)no2)cc1 the results were BoNT-F LC inh 0, MazF activator 3, Anthrax LF prot -2, BoNT A protease -2, Autofluor counter 24179* and PfHsp40 yeast 0.
Screening CCOC(=O)CN1C(=O)C(C)(C)Oc2ccc(C(=O)Nc3ccccc3OC)cc21 returned BoNT-F LC inh -6, MazF activator 3, Anthrax LF prot -2, BoNT A protease -4, Autofluor counter 20848* and PfHsp40 yeast 1.
CCCn1c(-c2cccs2)nc2c1c(=O)[nH]c(=O)n2Cc1ccccc1 was read as BoNT-F LC inh -6, MazF activator 83*, Anthrax LF prot 4, BoNT A protease 0, Autofluor counter 4177 and PfHsp40 yeast -1.
`O=S(=O)(Nc1nc2ccc(Cl)cc2s1)c1cccs1` gave BoNT-F LC inh 2, MazF activator 1, Anthrax LF prot -6, BoNT A protease 1, Autofluor counter 3729 and PfHsp40 yeast -1.
`CCNc1nc(C)nc2c1oc1ccccc12` gave BoNT-F LC inh -6, MazF activator -4, Anthrax LF prot -2, BoNT A protease 0, Autofluor counter 11198 and PfHsp40 yeast 0.
CCOC(=O)C1=C(N)OC2=C(C(=O)CCC2)C12C(=O)N1c3c(ccc(C)c32)C(C)=CC1(C)C (stereo unspecified) was read as BoNT-F LC inh -13, MazF activator 2, Anthrax LF prot 0, BoNT A protease 0, Autofluor counter 3651 and PfHsp40 yeast 0.
CC1=CC(=C(C#N)c2nc3ccccc3s2)C=C(C)N1Cc1ccco1 was read as BoNT-F LC inh -4, MazF activator 605*, Anthrax LF prot 1, BoNT A protease 3, Autofluor counter 12978 and PfHsp40 yeast 1.
Screening Cc1cc2c(ncn2Cc2ccccc2)c([N+](=O)[O-])c1C returned BoNT-F LC inh 2, MazF activator 8, Anthrax LF prot -5, BoNT A protease 0, Autofluor counter 22108* and PfHsp40 yeast 0.
For O=C(O)c1ccccc1NS(=O)(=O)c1cccc(-n2sc3ccccc3c2=O)c1 the results were BoNT-F LC inh 8, MazF activator 1, Anthrax LF prot 2, BoNT A protease 6, Autofluor counter 5523 and PfHsp40 yeast 407*.
For NS(=O)(=O)c1cccc(NC(=O)c2cccnc2Oc2ccccc2)c1 the results were BoNT-F LC inh 4, MazF activator 0, Anthrax LF prot 5, BoNT A protease 0, Autofluor counter 5599 and PfHsp40 yeast -2.
COc1cc(/C=C2/C(=N)N3OC(C)=CC3=NC2=O)ccc1OCCOc1ccc(C)cc1 was read as BoNT-F LC inh 2, MazF activator 91*, Anthrax LF prot -9, BoNT A protease 2, Autofluor counter 6408 and PfHsp40 yeast 0.
Screening COc1ccc(NC(=O)Nc2ccccc2SC)cc1 returned BoNT-F LC inh 4, MazF activator 9, Anthrax LF prot 0, BoNT A protease 0, Autofluor counter 2300 and PfHsp40 yeast -1.
O=C(CNC(=O)[C@@H]1Cc2ccccc2CN1)NCc1ccco1 was read as BoNT-F LC inh -2, MazF activator 5, Anthrax LF prot -4, BoNT A protease 0, Autofluor counter 5285 and PfHsp40 yeast -1.
For Cc1cc(NC(=O)C(C)Sc2nnc(NCc3ccco3)s2)no1 (stereo unspecified) the results were BoNT-F LC inh 3, MazF activator 1, Anthrax LF prot 3, BoNT A protease 0, Autofluor counter 3678 and PfHsp40 yeast -1.
For CC1CCN(c2nc3c(c(=O)n(C)c(=O)n3C)n2CCSc2nc3ccccc3s2)CC1 the results were BoNT-F LC inh 4, MazF activator 8, Anthrax LF prot 0, BoNT A protease 0, Autofluor counter 9205 and PfHsp40 yeast 0.
For COc1ccc(Nc2nc(C(=O)NCCCN3CCOCC3)cs2)cc1 the results were BoNT-F LC inh -3, MazF activator 4, Anthrax LF prot 0, BoNT A protease -1, Autofluor counter 16850* and PfHsp40 yeast 0.
`Cc1ccc(S(=O)(=O)N2CC(=O)Nc3ccccc32)cc1` gave BoNT-F LC inh -9, MazF activator 5, Anthrax LF prot -5, BoNT A protease 0, Autofluor counter 11029 and PfHsp40 yeast 0.
CCOC(=O)C1=C(C)N(C)C(=S)NC1c1ccc(Cl)cc1Cl (stereo unspecified) was read as BoNT-F LC inh -7, MazF activator -9, Anthrax LF prot -2, BoNT A protease 0, Autofluor counter 2308 and PfHsp40 yeast 1.
O=C(Nc1ccccc1C(F)(F)F)c1cc(S(=O)(=O)N2CCC3(CC2)OCCO3)ccc1F was read as BoNT-F LC inh -1, MazF activator -1, Anthrax LF prot -1, BoNT A protease -1, Autofluor counter 23758* and PfHsp40 yeast 2.
Screening COC(=O)C1=C(c2ccc(S(C)(=O)=O)cc2)C[C@@H]2CC[C@H]1N2C(=O)N1CCCCC1 returned BoNT-F LC inh -7, MazF activator 4, Anthrax LF prot -6, BoNT A protease 0, Autofluor counter 2977 and PfHsp40 yeast 78*.
`CCOc1ccc(NS(=O)(=O)N(C)C)cc1` gave BoNT-F LC inh 7, MazF activator 8, Anthrax LF prot -1, BoNT A protease 1, Autofluor counter 4032 and PfHsp40 yeast 3.
Cc1nc(-n2ncc(C#N)c2N)c2c3c(sc2n1)CCC3 was read as BoNT-F LC inh 1, MazF activator 12, Anthrax LF prot 1, BoNT A protease 0, Autofluor counter 22751* and PfHsp40 yeast 1.
For CCC(C)[C@H](NC(=O)NCc1ccc(Cl)cc1)C(=O)O (stereo partly specified) the results were BoNT-F LC inh -2, MazF activator 1, Anthrax LF prot -16, BoNT A protease 0, Autofluor counter 4272 and PfHsp40 yeast 0.
O=C(CN1CCN(c2nc(-c3ccc(F)cc3)cs2)CC1)NCc1ccc2c(c1)OCO2 was read as BoNT-F LC inh -2, MazF activator -12, Anthrax LF prot -2, BoNT A protease 0, Autofluor counter 23682* and PfHsp40 yeast 7.
For COc1ccc(OC)c(CNc2nc3ccccc3n2CCN2CCCCC2)c1 the results were BoNT-F LC inh -6, MazF activator 4, Anthrax LF prot -2, BoNT A protease 0, Autofluor counter 16368* and PfHsp40 yeast 0.
O=C(O)c1ccc(C=NNC(=O)c2cccc3ccccc23)cc1 was read as BoNT-F LC inh -5, MazF activator 5, Anthrax LF prot 1, BoNT A protease 0, Autofluor counter 3559 and PfHsp40 yeast -1.
